In PubChem BioAssay:
Results filed as inconclusive are left out. Active and inactive are the calls of the source.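 The calls were made as follows, unless noted: active = normalized viability below 100% at a tested concentration; inactive = the rest.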

Columns and labels:
[1] = ovarian cancer cell viability with rucaparib, profiling panel, oncology-focused library, rucaparib conditional (AID 1508598); settings: patient-derived ovarian cancer cells, CellTiter-Glo viability, 144 h, stronger effect = lower value
[2] = growth inhibition of DIPG glioma cells, dose response, cell-based, SU-DIPG-XVII, MIPE5.0, CellTiter-Glo, qHTS (AID 1347060; cut-off not given, nearly all actives have AC50 up to about 26 µM;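 as to AC50: cells exposed to compound for 48 hours before viability readout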); settings: SU-DIPG-XVII viability, CellTiter-Glo ATP luminescence
[3] = growth inhibition of DIPG glioma cells, dose response, cell-based, SU-DIPG-IV, MIPE4.0, CellTiter-Glo, qHTS (AID 1347063; cut-off not given, nearly all actives have AC50 up to about 30 µM;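 also: compound exposure lasted 48 hours before the viability readout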); settings: SU-DIPG-IV viability, CellTiter-Glo ATP luminescence
[4] = growth inhibition of DIPG glioma cells, dose response, cell-based, SU-DIPG-XIII, MIPE5.0, CellTiter-Glo, qHTS (AID 1347064; cut-off not given, nearly all actives have AC50 up to about 23 µM;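 as to AC50: cells exposed to compound for 48 hours before the viability read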); settings: SU-DIPG-XIII viability, CellTiter-Glo ATP luminescence
[5] = viability loss in pontine glioma line – cell-based, SU-DIPG-XXV, MIPE5.0, CellTiter-Glo, qHTS, dose response (AID 1347065; cut-off not given, nearly all actives have AC50 up to about 26 µM;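 also: cells exposed to compound for 48 hours before ATP readout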); settings: CellTiter-Glo ATP luminescence
[6] = SU-DIPG-VI glioma cell viability, MIPE4.0 library, CellTiter-Glo luminescence, qHTS (AID 1347066; cut-off not given, nearly all actives have AC50 up to about 30 µM;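 also: cells exposed to compound for 48 hours before readout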); settings: CellTiter-Glo ATP luminescence
[7] = JHH-DIPG-1 glioma cell viability, MIPE5.0 library, CellTiter-Glo luminescence, qHTS (AID 1347067; cut-off not given, nearly all actives have AC50 up to about 26 µM;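 also: cells exposed to compound for 48 hours before readout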); settings: JHH-DIPG-1 glioma viability, CellTiter-Glo ATP luminescence
[8] = SU-DIPG-XXV glioma cell viability, MIPE5.0 library, qHTS (AID 1347068; cut-off not given, nearly all actives have IC50 up to about 30 µM;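 as to IC50: cells exposed to compound for 48 hours before viability readout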)
[9] = sensitizers of A549 cells to miR-34 induction, primary screen, imaging, A549 dox-inducible miR-34, nuclei and caspase counts (AID 1347080;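 active = compounds whose cell count with miR-34 switched on is under 0.7 times the count with it off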); settings: A549 miR-34 inducible, Hoechst nuclei count, 48 h
[10] = modifiers of HSF1 nuclear foci, imaging, Selleck Cancer Library (AID 1347162; in the data active = plate-normalised HSF1 focus index below about 0.46); settings: human cells, at 10 µM; SSMD: measured here: HSF1 foci SSMD mean; cell count: measured here: cell number; plate-normalised HSF1 focus index: stronger effect = lower value
[11] = survival rescue of mitochondrial mutant cells in low glucose, primary screen, MELAS cybrids, Rieske KO mouse fibroblasts, CellTiter-Glo (AID 1508586;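 active = mean z-score across replicates of 1.96 or higher in either the MELAS or the Rieske mutant cell line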;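 also: z relative to plate mean and SD of compound and empty wells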)
[12] = at 0.313 µM, OCI-P5x cells, with rucaparib 20 µM, 100% = cells with rucaparib alone
[13] = at 0.313 µM, OCI-P5x cells, without rucaparib
[14] = at 1.25 µM, OCI-C5x cells, with rucaparib 10 µM, 100% = cells with rucaparib alone
[15] = at 1.25 µM, OCI-C5x cells, without rucaparib
[16] = at 1.25 µM, OCI-P5x cells, with rucaparib 20 µM, 100% = cells with rucaparib alone
[17] = at 1.25 µM, OCI-P5x cells, without rucaparib
[18] = at 5 µM, OCI-C5x cells, with rucaparib 10 µM, 100% = cells with rucaparib alone
[19] = at 5 µM, OCI-C5x cells, without rucaparib
[20] = at 5 µM, OCI-P5x cells, with rucaparib 20 µM, 100% = cells with rucaparib alone
[21] = at 5 µM, OCI-P5x cells, without rucaparib
[22] = stronger effect = lower value, cell number ratio, induced over uninduced
[23] = measured here: relative caspase fold change +Dox/-Dox
[24] = measured here: total cells with miR-34 induction, stronger effect = lower value
[25] = measured here: total cells without miR-34 induction
[26] = MELAS cybrid survival, CellTiter-Glo 48 h, stronger effect = higher value
[27] = Rieske KO mouse fibroblast survival, CellTiter-Glo 72 h
[28] = at 0.000305 µM, OCI-C5x cells, with rucaparib 10 µM, 100% = cells with rucaparib alone
[29] = at 0.000305 µM, OCI-C5x cells, without rucaparib
[30] = at 0.000305 µM, OCI-P5x cells, with rucaparib 20 µM, 100% = cells with rucaparib alone
[31] = at 0.000305 µM, OCI-P5x cells, without rucaparib
[32] = at 0.00122 µM, OCI-C5x cells, with rucaparib 10 µM, 100% = cells with rucaparib alone
[33] = at 0.00122 µM, OCI-C5x cells, without rucaparib
[34] = at 0.00122 µM, OCI-P5x cells, with rucaparib 20 µM, 100% = cells with rucaparib alone
[35] = at 0.00122 µM, OCI-P5x cells, without rucaparib
[36] = at 0.00488 µM, OCI-C5x cells, with rucaparib 10 µM, 100% = cells with rucaparib alone
[37] = at 0.00488 µM, OCI-C5x cells, without rucaparib
[38] = at 0.00488 µM, OCI-P5x cells, with rucaparib 20 µM, 100% = cells with rucaparib alone
[39] = at 0.00488 µM, OCI-P5x cells, without rucaparib
[40] = at 0.0195 µM, OCI-C5x cells, with rucaparib 10 µM, 100% = cells with rucaparib alone
[41] = at 0.0195 µM, OCI-C5x cells, without rucaparib
[42] = at 0.0195 µM, OCI-P5x cells, with rucaparib 20 µM, 100% = cells with rucaparib alone
[43] = at 0.0195 µM, OCI-P5x cells, without rucaparib
[44] = at 0.0781 µM, OCI-C5x cells, with rucaparib 10 µM, 100% = cells with rucaparib alone
[45] = at 0.0781 µM, OCI-C5x cells, without rucaparib
[46] = at 0.0781 µM, OCI-P5x cells, with rucaparib 20 µM, 100% = cells with rucaparib alone
[47] = at 0.0781 µM, OCI-P5x cells, without rucaparib
[48] = at 0.313 µM, OCI-C5x cells, with rucaparib 10 µM, 100% = cells with rucaparib alone
[49] = at 0.313 µM, OCI-C5x cells, without rucaparib

## COc1ccc(-c2ccc3c(N4CCOC[C@@H]4C)nc(N4CCOC[C@@H]4C)nc3n2)cc1CO
[1]; [12]
  viability: 34.3% (active)
[1]; [13]
  viability: 17% (active)
[1]; [14]
  viability: 54.1% (active)
[1]; [15]
  viability: 47.3% (active)
[1]; [16]
  viability: 30.6% (active)
[1]; [17]
  viability: 22.6% (active)
[1]; [18]
  viability: 48% (active)
[1]; [19]
  viability: 47.3% (active)
[1]; [20]
  viability: 26.9% (active)
[1]; [21]
  viability: 20.8% (active)

## O=C(Nc1ccccc1-c1cn2c(CN3CCNCC3)csc2n1)c1cnc2ccccc2n1
[2]
  AC50: 9.34 µM (active)
[3]
  AC50: 8.33 µM (active)
[4]
  AC50: 2.09 µM (active)
[5]
  AC50: 3.32 µM (active)
[6]
  AC50: 10.5 µM (active)
[7]
  AC50: 3.72 µM (active)
[8]
  IC50: 10.5 µM (active)
[9]; [22]
  fold change: 0.907 (inactive)
[9]; [23]
  fold change: 0.998
[9]; [24]
  cell count: 6250
[9]; [25]
  cell count: 6890
[10]
  SSMD: -4.31
  cell count: 6160
  plate-normalised HSF1 focus index: 0.795 (inactive)
[11]; [26]
  z-score: -0.642 (inactive)
[11]; [27]
  z-score: 0.327
[1]; [28]
  viability: 102% (inactive)
[1]; [29]
  viability: 114% (inactive)
[1]; [30]
  viability: 123% (inactive)
[1]; [31]
  viability: 115% (inactive)
[1]; [32]
  viability: 101% (inactive)
[1]; [33]
  viability: 106% (inactive)
[1]; [34]
  viability: 117% (inactive)
[1]; [35]
  viability: 116% (inactive)
[1]; [36]
  viability: 106% (inactive)
[1]; [37]
  viability: 110% (inactive)
[1]; [38]
  viability: 111% (inactive)
[1]; [39]
  viability: 114% (inactive)
[1]; [40]
  viability: 113% (inactive)
[1]; [41]
  viability: 116% (inactive)
[1]; [42]
  viability: 111% (inactive)
[1]; [43]
  viability: 114% (inactive)
[1]; [44]
  viability: 113% (inactive)
[1]; [45]
  viability: 110% (inactive)
[1]; [46]
  viability: 110% (inactive)
[1]; [47]
  viability: 110% (inactive)
[1]; [48]
  viability: 110% (inactive)
[1]; [49]
  viability: 108% (inactive)
[1]; [12]
  viability: 113% (inactive)
[1]; [13]
  viability: 107% (inactive)
[1]; [14]
  viability: 131% (inactive)
[1]; [15]
  viability: 120% (inactive)
[1]; [16]
  viability: 68.8% (active)
[1]; [17]
  viability: 89.6% (active)
[1]; [18]
  viability: 1.3% (active)
[1]; [19]
  viability: 1.45% (active)
[1]; [20]
  viability: 0.727% (active)
[1]; [21]
  viability: 0.751% (active)

## C/C(O)=C(\C#N)C(=O)Nc1ccc(C(F)(F)F)cc1
[2]
  outcome: inactive
[3]
  outcome: inactive
[4]
  outcome: inactive
[5]
  outcome: inactive
[6]
  outcome: inactive
[7]
  outcome: inactive
[8]
  outcome: inactive

## COc1cccc2cc(-c3nc(C4CCC(C(=O)O)CC4)n4ncnc(N)c34)[nH]c12 (centres undefined)
[2]
  AC50: 5.9 µM (active)
[3]
  AC50: 0.166 µM (active)
[4]
  AC50: 3.72 µM (active)
[5]
  AC50: 2.63 µM (active)
[7]
  AC50: 1.18 µM (active)
[8]
  outcome: inactive
[9]; [22]
  fold change: 0.965 (inactive)
[9]; [23]
  fold change: 0.637
[9]; [24]
  cell count: 3250
[9]; [25]
  cell count: 3360
[11]; [26]
  z-score: 4.23 (active)
[11]; [27]
  z-score: -0.621

## N#CCNC(=O)c1ccc(-c2ccnc(Nc3ccc(N4CCOCC4)cc3)n2)cc1
[2]
  AC50: 16.6 µM (active)
[3]
  AC50: 20.9 µM (active)
[4]
  AC50: 13.2 µM (active)
[5]
  AC50: 16.6 µM (active)
[7]
  AC50: 13.2 µM (active)
[8]
  IC50: 18.6 µM (active)
[9]; [22]
  fold change: 0.941 (inactive)
[9]; [23]
  fold change: 0.89
[9]; [24]
  cell count: 1150
[9]; [25]
  cell count: 1230
[10]
  SSMD: -3.51
  cell count: 7330
  plate-normalised HSF1 focus index: 0.876 (inactive)
[11]; [26]
  z-score: 5.22 (active)
[11]; [27]
  z-score: -1.38
[1]; [28]
  viability: 109% (inactive)
[1]; [29]
  viability: 113% (inactive)
[1]; [30]
  viability: 105% (inactive)
[1]; [31]
  viability: 104% (inactive)
[1]; [32]
  viability: 103% (inactive)
[1]; [33]
  viability: 108% (inactive)
[1]; [34]
  viability: 105% (inactive)
[1]; [35]
  viability: 103% (inactive)
[1]; [36]
  viability: 110% (inactive)
[1]; [37]
  viability: 117% (inactive)
[1]; [38]
  viability: 106% (inactive)
[1]; [39]
  viability: 96.8% (active)
[1]; [40]
  viability: 109% (inactive)
[1]; [41]
  viability: 104% (inactive)
[1]; [42]
  viability: 103% (inactive)
[1]; [43]
  viability: 93.3% (active)
[1]; [44]
  viability: 122% (inactive)
[1]; [45]
  viability: 116% (inactive)
[1]; [46]
  viability: 96.9% (active)
[1]; [47]
  viability: 92.3% (active)
[1]; [48]
  viability: 108% (inactive)
[1]; [49]
  viability: 105% (inactive)
[1]; [12]
  viability: 90.7% (active)
[1]; [13]
  viability: 66.2% (active)
[1]; [14]
  viability: 120% (inactive)
[1]; [15]
  viability: 101% (inactive)
[1]; [16]
  viability: 84.2% (active)
[1]; [17]
  viability: 84.9% (active)
[1]; [18]
  viability: 78.5% (active)
[1]; [19]
  viability: 109% (inactive)
[1]; [20]
  viability: 46.8% (active)
[1]; [21]
  viability: 49% (active)
